# Measured values from the supplement of paper PMC4466140.
# Columns and labels:
# Assay in all cases: SPOT peptide array binding signal intensity (averaged, normalized) (arbitrary units (background-subtracted, floor 0; scale differs between SH3 domains)); higher = stronger binding of the SH3 domain to the peptide
# [1] = molecular target: AgAbp1
# Method in brief: (§1)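 Cellulose membranes carried synthetic 15-mer peptides with cysteines swapped for serines. These were incubated overnight at 4°C with 10 μg/ml of GST-fused SH3 domains from four yeast species in TBS-based blocking buffer. Binding signal, detected with anti-GST antibody and quantified in Genespotter, is the normalized, background-subtracted spot intensity averaged over replicates, in arbitrary units specific to each domain.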
# [2] = molecular target: AgBbc1
# Method in brief: as §1
# [3] = molecular target: AgBem1-D1
# Method in brief: as §1
# [4] = molecular target: AgBzz1-D1
# Method in brief: as §1
# [5] = molecular target: AgBzz1-D2
# Method in brief: as §1
# [6] = molecular target: AgCyk3
# Method in brief: as §1
# [7] = molecular target: AgFus1
# Method in brief: as §1
# [8] = molecular target: AgHof1
# Method in brief: as §1
# [9] = molecular target: AgHse1
# Method in brief: as §1
# [10] = molecular target: AgLsb1
# Method in brief: as §1
# [11] = molecular target: AgLsb4
# Method in brief: as §1
# [12] = molecular target: AgMyo5
# Method in brief: as §1
# [13] = molecular target: AgNbp2
# Method in brief: as §1
# [14] = molecular target: AgRvs167
# Method in brief: as §1
# [15] = molecular target: AgSho1
# Method in brief: as §1
# [16] = molecular target: AgSla1-D1-D2
# Method in brief: as §1
# [17] = molecular target: AgSla1-D3
# Method in brief: as §1
# [18] = molecular target: CaAbp1-D1
# Method in brief: as §1
# [19] = molecular target: CaAbp1-D2
# Method in brief: as §1
# [20] = molecular target: CaBbc1
# Method in brief: as §1
# [21] = molecular target: CaBem1-D1
# Method in brief: as §1
# [22] = molecular target: CaBzz1-D1
# Method in brief: as §1
# [23] = molecular target: CaBzz1-D2
# Method in brief: as §1
# [24] = molecular target: CaCyk3
# Method in brief: as §1
# [25] = molecular target: CaFus1
# Method in brief: as §1
# [26] = molecular target: CaHof1
# Method in brief: as §1
# [27] = molecular target: CaHse1
# Method in brief: as §1
# [28] = molecular target: CaLsb1
# Method in brief: as §1
# [29] = molecular target: CaLsb4
# Method in brief: as §1
# [30] = molecular target: CaMyo5
# Method in brief: as §1
# [31] = molecular target: CaNbp2
# Method in brief: as §1
# [32] = molecular target: CaRvs167
# Method in brief: as §1
# [33] = molecular target: CaRvs167-3
# Method in brief: as §1
# [34] = molecular target: CaSho1
# Method in brief: as §1
# [35] = molecular target: CaSla1-D1-D2
# Method in brief: as §1
# [36] = molecular target: CaSla1-D3
# Method in brief: as §1
# [37] = molecular target: ScAbp1
# Method in brief: as §1
# [38] = molecular target: ScBbc1
# Method in brief: as §1
# [39] = molecular target: ScBem1-D1
# Method in brief: as §1
# [40] = molecular target: ScBzz1-D1
# Method in brief: as §1
# [41] = molecular target: ScBzz1-D2
# Method in brief: as §1
# [42] = molecular target: ScCyk3
# Method in brief: as §1
# [43] = molecular target: ScFus1
# Method in brief: as §1
# [44] = molecular target: ScHof1
# Method in brief: as §1
# [45] = molecular target: ScHse1
# Method in brief: as §1
# [46] = molecular target: ScLsb1
# Method in brief: as §1
# [47] = molecular target: ScLsb2
# Method in brief: as §1
# [48] = molecular target: ScLsb3
# Method in brief: as §1
# [49] = molecular target: ScLsb4
# Method in brief: as §1
# [50] = molecular target: ScMyo3
# Method in brief: as §1
# [51] = molecular target: ScMyo5
# Method in brief: as §1
# [52] = molecular target: ScNbp2
# Method in brief: as §1
# [53] = molecular target: ScPex13
# Method in brief: as §1
# [54] = molecular target: ScRvs167
# Method in brief: as §1
# [55] = molecular target: ScSho1
# Method in brief: as §1
# [56] = molecular target: ScSla1-D1-D2
# Method in brief: as §1
# [57] = molecular target: ScSla1-D3
# Method in brief: as §1
# [58] = molecular target: SpAbp1-D1
# Method in brief: as §1
# [59] = molecular target: SpBbc1
# Method in brief: as §1
# [60] = molecular target: SpBzz1-D1
# Method in brief: as §1
# [61] = molecular target: SpBzz1-D2
# Method in brief: as §1
# [62] = molecular target: SpCyk3
# Method in brief: as §1
# [63] = molecular target: SpHof1
# Method in brief: as §1
# [64] = molecular target: SpHof1-2
# Method in brief: as §1
# [65] = molecular target: SpHof1-3
# Method in brief: as §1
# [66] = molecular target: SpHse1
# Method in brief: as §1
# [67] = molecular target: SpLsb1
# Method in brief: as §1
# [68] = molecular target: SpLsb4
# Method in brief: as §1
# [69] = molecular target: SpMyo1
# Method in brief: as §1
# [70] = molecular target: SpNbp2
# Method in brief: as §1
# [71] = molecular target: SpPex13
# Method in brief: as §1
# [72] = molecular target: SpRvs167
# Method in brief: as §1
# [73] = molecular target: SpSla1-D1-D2
# Method in brief: as §1
# [74] = molecular target: SpSla1-D3
# Method in brief: as §1
binder,measurement,setting,value
KRRAPPPVPKKPSSR,SPOT peptide array binding signal intensity,[1],5310
same,SPOT peptide array binding signal intensity,[2],1320
same,SPOT peptide array binding signal intensity,[3],274
same,SPOT peptide array binding signal intensity,[4],2790
same,SPOT peptide array binding signal intensity,[5],1090
same,SPOT peptide array binding signal intensity,[6],4
same,SPOT peptide array binding signal intensity,[7],42.5
same,SPOT peptide array binding signal intensity,[8],358
same,SPOT peptide array binding signal intensity,[9],332
same,SPOT peptide array binding signal intensity,[10],650
same,SPOT peptide array binding signal intensity,[11],374
same,SPOT peptide array binding signal intensity,[12],37
same,SPOT peptide array binding signal intensity,[13],6190
same,SPOT peptide array binding signal intensity,[14],106
same,SPOT peptide array binding signal intensity,[15],886
same,SPOT peptide array binding signal intensity,[16],107
same,SPOT peptide array binding signal intensity,[17],1230
same,SPOT peptide array binding signal intensity,[18],5770
same,SPOT peptide array binding signal intensity,[19],7000
same,SPOT peptide array binding signal intensity,[20],2030
same,SPOT peptide array binding signal intensity,[21],95
same,SPOT peptide array binding signal intensity,[22],7240
same,SPOT peptide array binding signal intensity,[23],4490
same,SPOT peptide array binding signal intensity,[24],458
same,SPOT peptide array binding signal intensity,[25],308
same,SPOT peptide array binding signal intensity,[26],0.75
same,SPOT peptide array binding signal intensity,[27],1600
same,SPOT peptide array binding signal intensity,[28],≤ 0
same,SPOT peptide array binding signal intensity,[29],2400
same,SPOT peptide array binding signal intensity,[30],4.75
same,SPOT peptide array binding signal intensity,[31],2600
same,SPOT peptide array binding signal intensity,[32],130
same,SPOT peptide array binding signal intensity,[33],21.8
same,SPOT peptide array binding signal intensity,[34],269
same,SPOT peptide array binding signal intensity,[35],3450
same,SPOT peptide array binding signal intensity,[36],1040
same,SPOT peptide array binding signal intensity,[37],3030
same,SPOT peptide array binding signal intensity,[38],669
same,SPOT peptide array binding signal intensity,[39],29
same,SPOT peptide array binding signal intensity,[40],2330
same,SPOT peptide array binding signal intensity,[41],82.5
same,SPOT peptide array binding signal intensity,[42],13
same,SPOT peptide array binding signal intensity,[43],45.5
same,SPOT peptide array binding signal intensity,[44],0.5
same,SPOT peptide array binding signal intensity,[45],448
same,SPOT peptide array binding signal intensity,[46],517
same,SPOT peptide array binding signal intensity,[47],684
same,SPOT peptide array binding signal intensity,[48],4730
same,SPOT peptide array binding signal intensity,[49],105
same,SPOT peptide array binding signal intensity,[50],439
same,SPOT peptide array binding signal intensity,[51],380
same,SPOT peptide array binding signal intensity,[52],6200
same,SPOT peptide array binding signal intensity,[53],512
same,SPOT peptide array binding signal intensity,[54],1260
same,SPOT peptide array binding signal intensity,[55],3480
same,SPOT peptide array binding signal intensity,[56],4950
same,SPOT peptide array binding signal intensity,[57],1400
same,SPOT peptide array binding signal intensity,[58],6350
same,SPOT peptide array binding signal intensity,[59],192
same,SPOT peptide array binding signal intensity,[60],1370
same,SPOT peptide array binding signal intensity,[61],1470
same,SPOT peptide array binding signal intensity,[62],2.5
same,SPOT peptide array binding signal intensity,[63],218
same,SPOT peptide array binding signal intensity,[64],37.8
same,SPOT peptide array binding signal intensity,[65],591
same,SPOT peptide array binding signal intensity,[66],179
same,SPOT peptide array binding signal intensity,[67],1780
same,SPOT peptide array binding signal intensity,[68],2060
same,SPOT peptide array binding signal intensity,[69],416
same,SPOT peptide array binding signal intensity,[70],188
same,SPOT peptide array binding signal intensity,[71],22
same,SPOT peptide array binding signal intensity,[72],1820
same,SPOT peptide array binding signal intensity,[73],1660
same,SPOT peptide array binding signal intensity,[74],1.5
NFFRKKLGIPRKLKR,SPOT peptide array binding signal intensity,[1],227
same,SPOT peptide array binding signal intensity,[2],12
same,SPOT peptide array binding signal intensity,[3],94
same,SPOT peptide array binding signal intensity,[4],20
same,SPOT peptide array binding signal intensity,[5],45
same,SPOT peptide array binding signal intensity,[6],1.5
same,SPOT peptide array binding signal intensity,[7],142
same,SPOT peptide array binding signal intensity,[8],13.2
same,SPOT peptide array binding signal intensity,[9],1980
same,SPOT peptide array binding signal intensity,[10],3.5
same,SPOT peptide array binding signal intensity,[11],99
same,SPOT peptide array binding signal intensity,[12],2
same,SPOT peptide array binding signal intensity,[13],44
same,SPOT peptide array binding signal intensity,[14],5.33
same,SPOT peptide array binding signal intensity,[15],73
same,SPOT peptide array binding signal intensity,[16],368
same,SPOT peptide array binding signal intensity,[17],1.5
same,SPOT peptide array binding signal intensity,[18],1000
same,SPOT peptide array binding signal intensity,[19],1180
same,SPOT peptide array binding signal intensity,[20],31.5
same,SPOT peptide array binding signal intensity,[21],4
same,SPOT peptide array binding signal intensity,[22],47.5
same,SPOT peptide array binding signal intensity,[23],26
same,SPOT peptide array binding signal intensity,[24],≤ 0
same,SPOT peptide array binding signal intensity,[25],729
same,SPOT peptide array binding signal intensity,[26],0.5
same,SPOT peptide array binding signal intensity,[27],37.2
same,SPOT peptide array binding signal intensity,[28],1
same,SPOT peptide array binding signal intensity,[29],≤ 0
same,SPOT peptide array binding signal intensity,[30],0.75
